An excerpt weighted towards active compounds, which were near 4.1% of everything screened.
DAX1 inh-1: NR0B1 (DAX1) inhibition | P51843 | HEK293 Gal4-DAX1 luciferase reporter, luminescence | inhibition, % at 6.75 µM | 340,000 compounds, 0.99% hits;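 active means inhibition above the mean over all tested compounds plus 3 SD, cut at about 4.2% in these data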;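 further: inhibition shows as a rise in luminescence from relieved DAX1 repression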
Target sequence (P51843 207-470 limits assumed): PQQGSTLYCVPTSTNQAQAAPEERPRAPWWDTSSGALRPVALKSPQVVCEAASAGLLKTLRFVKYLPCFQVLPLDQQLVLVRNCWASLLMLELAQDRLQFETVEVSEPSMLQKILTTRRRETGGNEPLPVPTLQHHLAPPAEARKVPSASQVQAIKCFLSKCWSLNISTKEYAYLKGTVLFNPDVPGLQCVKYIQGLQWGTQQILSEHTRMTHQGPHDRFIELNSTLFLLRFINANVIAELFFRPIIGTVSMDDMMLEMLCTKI
hcDAF-12 act: activators of H. contortus DAF-12 nuclear receptor | HEK293 hcDAF-12 lit1-tk-luc reporter, luminescence; 0% DMSO, 100% Δ7-dafachronic acid | activation, % at 6.8 µM | 370,000 compounds, 1.4% hits;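 active means activation above the mean of all tested compounds plus 3 SD, cut at about 5.5% in these data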
ssDAF-12 act: activators of S. stercoralis DAF-12 nuclear receptor; HEK293 ssDAF-12/GRIP1 lit1-tk-luc reporter, luminescence; % of 3 µM dafachronic acid response; activation, % at 6.8 µM; 370,000 compounds, 1% hits; AID 652126;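 active means activation above the mean over all tested compounds plus 3 SD, cut at about 0.9% in these data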
hgDAF12 agonist: agonists of H. glycines DAF-12 nuclear receptor; HEK293 GAL4-hgDAF12 UAS-luciferase reporter, agonist luminescence; normalized to butyrate control; activation, % at 6.8 µM; 370,000 compounds, 1.8% hits;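 active means activation above a cutoff set at the mean of all screened compounds plus 3 SD, cut at about 10% in these data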
DAX1 inh-2: DAX1 (NR0B1) inhibition, primary screen; AID 652010; 370,000 compounds, 1.1% hits; inhibition, % at 6.8 µM; HEK293T StAR-luciferase reporter, SF-1/DAX-1 repression relief;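 active means inhibition above the mean over all tested compounds plus 3 SD, cut at about 3.6% in these data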;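 further: higher inhibition means more luminescence from relief of DAX-1 repression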
Of the large screens only hits and unclear results are named; the others gave an inactive call.

COC(=O)C1Cc2c([nH]c3ccccc23)C2CCC(=O)N12 (centres undefined)	none
COc1ccc(C(=O)/C=C/Nc2ccc(C)cn2)cc1OC	DAX1 inh-2 4.0
CCCC(=O)OC12CCCN(C1)/C(=C/c1ccc(Cl)cc1)C2 (centres undefined)	none (no result: DAX1 inh-1)
O=C(CCl)N1c2ccccc2Oc2ccc3ccccc3c21	none
O=C1C2C3CCC(O3)C2C(=O)N1c1cccc(O)c1 (centres undefined)	ssDAF-12 act 0.9
O=C(N/N=C1\CCc2ccccc21)c1ccccc1Cl	hgDAF12 agonist 12
CCOC(=O)[C@]12CCCC=C1N(Cc1ccc(OC)cc1)C(=O)[C@@H]2CC(=O)N1CCN(C(=O)c2ccco2)CC1	none (no result: DAX1 inh-1)
O=C1/C(=C/N(C(=O)c2ccco2)c2ccc(Br)cc2)Sc2ccccc21	DAX1 inh-1 4.7 (no result: hcDAF-12 act, ssDAF-12 act, hgDAF12 agonist, DAX1 inh-2)
O=C(c1cc2c([nH]c1=O)CCCC2)N1CCc2c([nH]c3ccccc23)C1c1ccccc1F (centres undefined)	none
FC(F)(F)c1cnc(-c2cnc(-c3ccncc3)nc2)c(Cl)c1	none
Cc1cc(C(=O)COC(=O)c2ccc(Cl)c(S(N)(=O)=O)c2)c(C)n1CC1CCCO1 (centres undefined)	DAX1 inh-1 4.6
Cc1ccc(-n2c(CSc3nc(C)cc(C)n3)nnc2SCC(=O)NCc2ccco2)cc1	hcDAF-12 act 5.6, ssDAF-12 act 0.9
CC(C)(C)SCCNC(=O)c1ccccc1	none
C/C(=N/NC(=O)c1sc(NS(=O)(=O)c2ccccc2)nc1C)c1ccccc1	DAX1 inh-1 5.6
Cc1cc(OCc2cc(C(=O)N(C)C3CCOC3)no2)cc(C)c1Cl (centres undefined)	hgDAF12 agonist 11
Cc1ccc(C)c(OCCCC(=O)NC2CCCCC2)c1	none
CCCCn1c(N)c(N(CC(C)C)C(=O)c2oc3ccc(OCC)cc3c2C)c(=O)[nH]c1=O	none
Cc1cc(C)n(C(=O)Cn2nc(C)c(Cl)c2C)n1	DAX1 inh-1 4.5
CN(C)c1ccc(C(=O)/C=C/c2ccccc2)cc1	none
COc1ccc(NC(=O)CSc2nnnn2C2CC2)cc1S(=O)(=O)N1CCOCC1	none
Cc1ccc(NC(=O)CN(C)C(=O)/C=C/c2cccs2)cc1	ssDAF-12 act 1.3
CN(C)c1ccc(NC(=O)c2ccc3c(c2)nnn3C)cc1	none
O=C(OCCc1ccccc1)c1cc(O)c(O)c(O)c1	hcDAF-12 act 6.2
O=C(CSc1ccccc1)NC1CCCCN(Cc2cccc(Cl)c2)C1=O (centres undefined)	none (no result: DAX1 inh-1)
COc1ccc(C2C(C(=O)N3CCC(C)CC3)CC(=O)N2c2ccc(OC)cc2)cc1 (centres undefined)	none (no result: DAX1 inh-1)
O=C(NC1CCCCC1)C(c1ccccc1)n1c(=O)c(-c2ccco2)nc2ccccc21 (centres undefined)	none (no result: DAX1 inh-1)
S=C(Nc1ccccc1)Nc1ccc(Br)cc1	DAX1 inh-1 5.7
Cn1c(C2CC(=O)N(Cc3ccccc3)C2)nc2ccccc21 (centres undefined)	ssDAF-12 act 1.1
CCn1c(NC(=O)c2ccccc2)nc2ccccc21	ssDAF-12 act 2.3 (no result: DAX1 inh-1)
COc1oc(-c2ccccc2C)nc1C(F)(F)F	none
O=C(/C=C/c1ccc(S(=O)(=O)N2CCOCC2)cc1)NCc1ccccc1Cl	none
Nc1ncnc2nc(SCCOc3ccc(Cl)cc3)[nH]c12	none
O=C(NCCc1ccccc1F)c1ccc2c(c1)ncn2C1CCCCC1	none (no result: DAX1 inh-1)
O=C(COCc1ccccc1)N1CC[C@H]2[C@H](CCCN2Cc2cc(F)cc(F)c2)C1	none (no result: DAX1 inh-1)
CC(C)c1ccc(NC(=O)Nc2cc3sccc3n2C)cc1	hcDAF-12 act 6.0
CN(Cc1ccccc1)C(=C(Cl)Cl)/C(=C1/NCCN1C)[N+](=O)[O-]	DAX1 inh-1 5.4
CCC(C)c1ccc(OCC(=O)Nc2cccc(C(=O)Nc3ccc(C(=O)O)cc3)c2)cc1 (centres undefined)	DAX1 inh-2 4.0
COc1cc(/C=N/NC(=O)c2c(C)nc3ccc(Cl)cn23)cc(OC)c1OC	DAX1 inh-1 5.3
CCOC(=O)NC(=O)CSc1nc(C)cc(C)c1C#N	hgDAF12 agonist 12.6
